# Source: the supplement of paper PMC9399229
# Counter-ions that a name gives are not always drawn. ± gives the standard deviation of the averaged measurements. Over roughly 1,900 compounds, “relative cell viability (CellTiter-Glo), compound alone” has its median near 1; the lowest 2% begin near 0.16. The entries come from a sample that favours the lowest values as a whole.
# Test system: Hep3B
# Experiment: relative cell viability (CellTiter-Glo), compound alone (fraction); higher = more viable cells (less growth inhibition)
# Details: cabozantinib 0 µM; 4 days
row,Compound,relative cell viability
1,FC(F)(F)Oc1ccc2nc(-c3ccc(OCCOCCOc4ccc(-c5nc6ccc(OC(F)(F)F)cc6[nH]5)nc4)cn3)[nH]c2c1,0.708 ± 0.0018
2,OCc1c[nH]c2ccccc12 [Indole-3-carbinol],1.007 ± 0.0087
3,O=C(/C=C/c1ccc(CN(CCO)CCc2c[nH]c3ccccc23)cc1)NO [LAQ824 (Dacinostat)],0.124 ± 0.015
4,O=C(O)CCCc1c[nH]c2ccccc12 [3-Indolebutyric acid (IBA)],1.11 ± 0.1
5,COc1cc(C(=O)N2CCC(N3CCN(C)CC3)CC2)ccc1Nc1ncc2c(n1)N(C)c1ccccc1C(=O)N2C,1.02 ± 0.019
6,Cc1cc(F)c(Nc2ncnc3cc(OCc4ccccc4)ccc23)cc1O,1.17 ± 0.027
7,COc1ccc(C[C@H](NC(=O)[C@H](C)NC(=O)CN2CCOCC2)C(=O)N[C@@H](Cc2ccccc2)C(=O)[C@@]2(C)CO2)cc1,0.1525 ± 0.00028
8,COC(=O)[C@H](Cc1ccccc1)NC(=O)[C@@H](N)CC(=O)O [Aspartame],1.09 ± 0.15
9,CC(NC(=O)C(Cc1ccccc1)NC(=O)OCc1ccccc1)C(=O)CF (configuration not stated),0.951 ± 0.043
10,CC(C)C[C@H](NC(=O)[C@H](Cc1ccccc1)NC(=O)c1cnccn1)B(O)O [Bortezomib (PS-341)],0.329 ± 0.066
11,CC(C)C[C@H](NC(=O)[C@H](CCc1ccccc1)NC(=O)CN1CCOCC1)C(=O)N[C@@H](Cc1ccccc1)C(=O)N[C@@H](CC(C)C)C(=O)[C@@]1(C)CO1 [Carfilzomib (PR-171)],0.193 ± 0.016
12,COC[C@H](NC(=O)c1cnc(C)s1)C(=O)N[C@@H](COC)C(=O)N[C@@H](Cc1ccccc1)C(=O)[C@@]1(C)CO1 [Oprozomib (ONX 0912)],0.123 ± 0.005
13,CC(C)N(C[C@H]1O[C@@H](n2cnc3c(N)ncnc32)[C@H](O)[C@@H]1O)[C@H]1C[C@@H](CCc2nc3cc(C(C)(C)C)ccc3[nH]2)C1,1.12 ± 0.029
14,C[C@H]1O[C@@H](O[C@H]2[C@@H](O)C[C@H](O[C@H]3[C@@H](O)C[C@H](O[C@H]4CC[C@@]5(C)[C@H](CC[C@@H]6[C@@H]5C[C@@H](O)[C@]5(C)[C@@H](C7=CC(=O)OC7)CC[C@]65O)C4)O[C@@H]3C)O[C@@H]2C)C[C@H](O)[C@@H]1O [Digoxin],0.0999 ± 0.0026
15,C[C@H]1Oc2cc(cnc2N)-c2c(nn(C)c2C#N)CN(C)C(=O)c2ccc(F)cc21,1.12 ± 0.049
16,Cn1cc(C2=C(c3cn(CCCSC(=N)N)c4ccccc34)C(=O)NC2=O)c2ccccc21 [Ro 31-8220 Mesylate],1.05 ± 0.1
17,C/C(=N\NC(=O)c1cccc(S(=O)(=O)N2CCOCC2)c1)c1cc(Cl)ccc1O,1.08 ± 0.014
18,COc1ccc(S(=O)(=O)N(C(C)=O)c2ccccc2/C=C/c2cc[n+]([O-])cc2)cc1,0.855 ± 0.05
19,NC[C@@](O)(c1ccc(Cl)cc1)c1ccc(-c2cn[nH]c2)cc1,0.23 ± 0.029
20,COc1c(C)cnc(Cn2cnc3c(Cl)nc(N)nc32)c1C,0.19 ± 0.017
21,O=C(Cc1cccc(OC(F)(F)F)c1)Nc1ccc(CCCCc2nnc(NC(=O)Cc3ccccn3)s2)nn1,1.04 ± 0.35
22,O=C1NC(=O)C(c2cnc3ccccn23)=C1c1cn2c3c(cc(F)cc13)CN(C(=O)N1CCCCC1)CC2,1.28 ± 0.1
23,COc1ccccc1S(=O)(=O)Nc1ccc2c(c1)CN(C)C(=O)N2,0.881 ± 0.091
24,Cc1ncc(CCCN(C)C)cc1Nc1ncc2c(n1)-c1ccc(C(F)(F)F)cc1NC(=S)C2,0.81 ± 0.023
25,CNc1nc(Nc2cnn([C@H]3CCN(C4COC4)C[C@@H]3F)c2Cl)ncc1C(F)(F)F,1.14 ± 0.02
26,Clc1ccc(C2(c3ccc(-c4cn[nH]c4)cc3)CCNCC2)cc1,0.972 ± 0.2

row,Compound,relative cell viability
1,CC1=C(C(=O)OC2CCCCC2)C(c2ccc([N+](=O)[O-])cc2)C2=C(CC(C)(C)CC2=O)N1 (configuration not stated),1.19 ± 0.022
2,COC(=O)C1=CO[C@@H](O[C@@H]2O[C@H](CO)[C@@H](O)[C@H](O)[C@H]2O)[C@@H]2C(CO)=CC[C@H]12 [Geniposide],1.11 ± 0.078
3,COc1ccc(NS(=O)(=O)c2sc3ccc(Cl)cc3c2C)cc1N1CCNCC1,0.974 ± 0.19
4,CCNC(=O)C#Cc1ccc2c(C(=Nc3ccc(CN(C)C)cc3)c3ccccc3)c(O)[nH]c2c1,0.278 ± 0.007
5,CCOC(=O)CCNc1cc(N2CCc3ccccc3CC2)nc(-c2ccccn2)n1,0.742 ± 0.084
6,Cc1cc(OCc2nnc(SC3CCCC3)n2-c2cccnc2)ccc1-c1ccc(S(C)(=O)=O)cc1,1.07 ± 0.024
7,CCOC(=O)Nc1cc(-c2ccc(C)c(NS(C)(=O)=O)c2)nn2c(C)nnc12 [Bromosporine],0.851 ± 0.044
8,CCc1c(O)cc(O)c(C(=O)c2ccc(OCCN3CCOCC3)c(OC)c2)c1CC(=O)N(CCOC)CCOC,0.48 ± 0.01
9,COC(=O)C[C@H](NC(=O)[C@H](C)NC(=O)[C@@H](NC(=O)OCc1ccccc1)C(C)C)C(=O)CF,1 ± 0.094
10,NC(=O)c1cccc2[nH]c(-c3ccc(C4CCCN4)cc3F)nc12 (configuration not stated),0.981 ± 0.079
11,NC1=N[C@@](c2cccc(-c3cncnc3)c2)(c2ccnc(C(F)F)c2)c2cccc(F)c21,1.34 ± 0.037
12,COc1cccc2c1C(=O)c1c(O)c3c(c(O)c1C2=O)C[C@@](O)(C(=O)CO)C[C@@H]3O[C@H]1C[C@H](N)[C@H](O)[C@H](C)O1 [Doxorubicin (Adriamycin)],0.144 ± 0.0086
13,COc1cccc2c1C(=O)c1c(O)c3c(c(O)c1C2=O)C[C@@](O)(C(C)=O)C[C@@H]3O[C@H]1C[C@H](N)[C@H](O)[C@H](C)O1 [Daunorubicin HCl],0.0682 ± 0.0026
14,COc1cccc2c1C(=O)c1c(O)c3c(c(O)c1C2=O)C[C@@](O)(C(=O)CO)C[C@@H]3O[C@H]1C[C@H](N)[C@H](O[C@@H]2CCCCO2)[C@H](C)O1 [Pirarubicin],0.157 ± 0.078
15,COc1cccc2c1C(=O)c1c(O)c3c(c(O)c1C2=O)C[C@@](O)(C(=O)CO)C[C@@H]3O[C@H]1C[C@H](N)[C@@H](O)[C@H](C)O1 [Epirubicin HCl],0.0641 ± 0.0026
16,O=C(O)c1cc(I)ccc1NC(=O)[C@H](Cc1ccccc1)NCc1ccccc1,1.03 ± 0.032
17,C=CC(=O)N1CCC(Oc2cc3c(Nc4ccc(Cl)c(Cl)c4F)ncnc3cc2OC)CC1 [Poziotinib (HM781-36B)],0.933 ± 0.022
18,CN(C)CCN1C(=O)c2cccc3cc(N)cc(c23)C1=O [Amonafide],1.22 ± 0.09
19,C=CC(=O)Nc1ccc2ncnc(Nc3ccc(OCc4cccc(F)c4)c(Cl)c3)c2c1,1.41 ± 0.053
20,COc1cc(C(=O)NC2CCCNC2)cc(OC)c1OC (configuration not stated) [Troxipide],1.07 ± 0.12
21,NC(=O)Nc1cc(-c2cccc(F)c2)sc1C(=O)N[C@H]1CCCNC1,0.151 ± 0.016
22,NC(=O)Nc1sc(-c2ccc(F)cc2)cc1C(N)=O,1.1 ± 0.043
23,O=C(NO)c1cccc(C(=O)NCCc2ccccc2)c1,1.16 ± 0.059
24,COc1cc2ncc(-c3ccccc3)nc2cc1OC [Tyrphostin AG 1296],1 ± 0.02
25,Nc1nccc2c1ncn2C1C=C(CO)C(O)C1O (configuration not stated) [3-Deazaneplanocin A (DZNeP)],0.933 ± 0.013
26,Cc1nc(C#Cc2ccnc(Cl)c2)c(C)n1-c1ccc(OC(F)(F)F)cc1,1 ± 0.056

row,Compound,relative cell viability
1,O=C(/C=C/c1ccc2ccccc2n1)c1ccncc1,0.167 ± 0.0076
2,CCOC(=O)n1ccn(C)c1=S [Carbimazole],1.02 ± 0.14
3,COc1ccc(C[C@H](N)C(=O)N[C@H]2[C@@H](O)[C@H](n3cnc4c(N(C)C)ncnc43)O[C@@H]2CO)cc1 [Puromycin 2HCl],0.0517 ± 0.001
4,COc1nc(N)nc2c1ncn2[C@@H]1O[C@H](CO)[C@@H](O)[C@@H]1O [Nelarabine],1.1 ± 0.035
5,CNc1ncnc2c1ncn2[C@@H]1O[C@H](CO)[C@@H](O)[C@H]1O [N6-methyladenosine (m6A)],1.15 ± 0.042
6,c1cc(-c2cnn3cc(-c4ccc(N5CCNCC5)cc4)cnc23)c2cccnc2c1,0.142 ± 0.013
7,COc1ccc(-c2cnc3c(-c4cccc5ncccc45)cnn3c2)cc1,1.31 ± 0.03
8,COc1cc(-c2cc(-c3ccc(N4CCNCC4)cc3)cnc2C)cc(OC)c1OC,0.937 ± 0.023
9,CCCNCC(O)COc1ccccc1C(=O)CCc1ccccc1 (configuration not stated) [Propafenone HCl],0.855 ± 0.07
10,Cc1cc(-c2ccc(CC(=O)Nc3ccc(-c4cccnc4)cc3)cc2)ccn1,1.268 ± 0.0057
11,CC(C=CC(=O)NO)=CC(C)C(=O)c1ccc(N(C)C)cc1 (configuration not stated) [Trichostatin A (TSA)],0.131 ± 0.019
12,CN1CCN(c2ccc(Nc3cc(-c4cccc(-n5ccc6cc(C7CC7)cc(F)c6c5=O)c4CO)cn(C)c3=O)nc2)CC1,1.1 ± 0.14
13,Cc1cc(NC(=O)c2cccc(NC(=O)/C=C/CN(C)C)c2)ccc1Nc1nccc(-c2cccnc2)n1,0.837 ± 0.011
14,O=C(c1cncc(Br)c1)N1CCC(N2CCCC2)CC1,1.03 ± 0.058
15,O=C(COc1cccc2c(=O)[nH]ccc12)c1ccccc1,1.16 ± 0.033
16,CC(C)c1ccc(NC(=O)Cn2cnc3c2c(=O)n(C)c(=O)n3C)cc1,1.02 ± 0.041
17,Cc1ccc(C(=O)N(CCCN)[C@@H](c2oc3cc(Cl)ccc3c(=O)c2Cc2ccccc2)C(C)C)cc1,0.245 ± 0.0053
18,CC1=C(C(=O)Nc2cc3cn[nH]c3cc2F)C(c2ccc(C(F)(F)F)cc2)CC(=O)N1 (configuration not stated),1.3 ± 0.16
19,C/C(=N\NC(=S)N1CCC1)c1ccccn1,0.0813 ± 0.0087
20,CN(C)C(=S)NN=C(c1ccccn1)c1ccccn1,0.265 ± 0.025
21,CCN(CC)C(=S)SSC(=S)N(CC)CC [Disulfiram],0.134 ± 0.012
22,CN1CCN(c2ccc(OC(F)(F)F)c(Nc3ncc4c(n3)-c3c(c(C(N)=O)nn3CCO)CC4)c2)CC1,0.48 ± 0.02
23,O=C(N/N=C/c1ccc(O)c(O)c1)c1cc2ccccc2cc1O [Dynasore],0.932 ± 0.05
24,Cc1nc2c([nH]1)-c1ccccc1N(C(=O)c1ccc(NC(=O)c3ccccc3-c3ccccc3)cc1)CC2 [Conivaptan HCl],1.12 ± 0.15
25,C[C@@H](O[C@H]1OCCN(Cc2nn(P(=O)(O)O)c(=O)[nH]2)[C@H]1c1ccc(F)cc1)c1cc(C(F)(F)F)cc(C(F)(F)F)c1 [Fosaprepitant dimeglumine salt],1.04 ± 0.1
